Screening results from PubChem.
APP transl inh – APP translation inhibition. actives 0.82% (n = 190,000). inhibition, % at 2 µM. SH-SY5Y APP 5'UTR-luciferase reporter, luminescence. AID 1285;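 active means inhibition above a set limit, derived from the sample mean plus 3 SD, cut at about 45% in these data; inconclusive means one replicate passes the limit while the other fails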
IEC-6 tox – counter-screen for KLF5 inhibitors: cytotoxicity in IEC-6 cells | inhibition, % at 5 µM | AID 1825 | actives 0.78% (n = 290,000) | IEC-6 cytotoxicity, luminescence viability; in the data active means inhibition above about 22%;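 further: 0% = plate median of test compound wells and 100% = cytotoxic reference compound wells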
KLF5 inhibitor – kruppel-like factor 5 inhibition. actives 0.23% (n = 290,000). DLD-1 KLF5 promoter-luciferase reporter, luminescence. inhibition, % at 5 µM. AID 1700;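 active means inhibition above a per-plate limit of that plate's mean compound inhibition plus 3 SD, cut at about 60% in these data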;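 further: 0% = DMSO wells and 100% = LY294002 at 200 µM; higher means less KLF5 promoter-driven luciferase light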
BaF3 tox – reduces parental Ba/F3 cell viability, JAK2V617F counter-screen; CellTiter-Glo ATP luminescence; inhibition, % at 5.6 µM; actives 1.1% (n = 220,000);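 active means inhibition above a per-campaign cutoff, the mean inhibition of all tested compounds plus 3 SD, cut at about 27% in these data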;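 further: 0% = DMSO wells and 100% = JAK Inhibitor I control wells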
Ba/F3 V617F tox – reduce viability of Ba/F3 cells dependent on JAK2V617F | Ba/F3 EpoR-JAK2V617F viability, ATP luminescence | inhibition, % at 5.6 µM | actives 1.1% (n = 220,000) | AID 1446;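 active means inhibition above the campaign mean plus 3 SD over all tested compounds, cut at about 24% in these data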;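 further: cytokine-independent growth of Ba/F3 cells driven by EpoR plus mutant JAK2; 0% = DMSO-treated cells and 100% = JAK inhibitor I control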
aSyn UTR inh – MLPCN primary screen, SNCA 5' untranslated region | alpha-synuclein 5'UTR reporter, inhibitor activity | actives 0.82% (n = 300,000) | inhibition, % (tested at 7.5 µM) | AID 1813; in the data active means inhibition above about 60%; inconclusive means no clear call, values can overlap the other calls;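 further: H4 neuroglioblastoma cells stably carrying SNCA 5'UTR luciferase fusion; 0% = DMSO wells and 100% = positive control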
Starred values were filed as active, the others as inactive; ? = inconclusive; nt = no result given. Sampled rows, rich in hits. Any-hit rate of the full collection: about 2.1%.

SMILES	APP transl inh	IEC-6 tox	KLF5 inhibitor	BaF3 tox	Ba/F3 V617F tox	aSyn UTR inh
C[C@]12CC[C@H]3C(CCC4(O)CC(O)CC[C@]34C=O)C1=CC[C@H]2c1ccc(=O)oc1 (stereo partly drawn)	nt	-12.1	-30.9	nt	nt	81.5*
COc1ccc2nc3oc(C(=O)N4CCC5(CC4)OCCO5)cc3cc2c1	24.3	6.7	-45.8	8.9	4.8	-20.1
CN1/C(=C\C=Nc2ccccc2)C(C)(C)c2ccccc21	-14.2	-5.3	-6.8	57.4*	31.4*	-38.0
NC(N)=N/N=C/c1ccc(N2CCOCC2)cc1	4.4	3.5	4.1	71.5*	58.2*	-20.9
CCOC(=O)CC(NC(=O)C(Cc1ccc(N(CCCl)CCCl)cc1)NC(C)=O)C(=O)OCC (stereo not drawn)	85.7*	-3.0	-14.6	1.4	-0.8	38.2
CCCNC1=C(C)C(=O)C2=C(C1=O)C(COC(N)=O)[C@]1(OC)C3NC3CN21 (stereo partly drawn)	nt	7.7	-12.7	61.8*	82.2*	-20.5
O=C(c1ccccc1)C(CN1CCCC1)c1ccccc1 (stereo not drawn)	92.1*	5.3	6.9	-0.3	1.1	-77.4
Cc1nc2ncnn2c(C)c1CCC(=O)N1CCC2(CC1)OCCO2	5.4	-1.3	-11.7	1.6	-0.6	4.0
CC1Oc2cc3c(-c4c(O)cc(O)c5c(O)c6c(cc45)OC(C)C(C)C6=O)c(O)cc(O)c3c(O)c2C(=O)C1C (stereo not drawn)	nt	-9.0	30.2	35.1*	96.5*	87.0*
CC(C)C(C)(NC(=O)c1cccn(Cc2ccc3c(c2)OC(F)(F)O3)c1=O)C(N)=O (stereo not drawn)	1.8	3.8	-8.7	4.5	-2.3	18.3
CC(C)(C)n1c(O)c(C=Nc2ccc3c(c2)CCC3)c(=O)[nH]c1=O	2.9	0.0	-30.2	63.0*	-2.9	-5.6
Cn1c(O)c(/C=C2/C=CC=N2)c(=O)[nH]c1=O	nt	6.1	1.3	-1.7	-2.7	8.1
O=C1CC(c2ccccc2)CC(O)=C1C=NCCN1CCN(C(=O)Cc2ccccc2)CC1 (stereo not drawn)	-8.0	4.7	-19.7	27.6*	3.5	-4.0
CCOC(=O)c1ccccc1NC(=O)c1c(O)[nH]c(=S)[nH]c1=O	nt	nt	nt	nt	nt	1.6
Cc1ccc(N2C(=O)NC(=O)/C(=C\C=C\c3ccco3)C2=O)cc1	nt	-4.1	-30.6	0.4	2.1	-92.5
NC(N)=N/N=C/c1ccc(N(c2ccccc2)c2ccccc2)cc1	nt	0.3	-47.2	nt	nt	137.8*
Cc1cc(C)nc(NS(=O)(=O)c2ccc(N=Cc3c(O)n(C)c(=O)n(C)c3=O)cc2)n1	-16.3	-5.1	-19.9	4.4	0.7	6.6
CCc1cc(=O)[nH]c(SCCCF)n1	2.8	-9.5	-17.2	-2.0	-1.8	-2.6
Cc1[nH]c2c(C(F)(F)F)cccc2c1CCN	47.6*	6.4	0.3	10.8	4.0	20.7
CCCCc1nc2ccccc2c(=O)n1-c1ccc(O)cc1	-3.4	-0.9	-22.0	3.8	-0.3	7.9
CCn1c(O)c(C=Nc2cc(Cl)ccc2Cl)c(=O)n(CC)c1=O	11.7	1.5	-26.9	4.3	1.8	-13.7
Cn1c(O)c(C=Nc2ccc(F)cc2)c(=O)[nH]c1=O	nt	-11.4	2.7	nt	nt	1.7
C=C(C=O)C[C@@H]1C[C@H](O)C2OC3C[C@]4(C)OC5/C=C\CC6OC7C(CC=CCC6OC5CCCC4OC3CC2O1)OC1CC2OC3CC(=O)OC3C[C@@H](C)C[C@@]2(C)OC1C[C@@H]7C (stereo partly drawn)	nt	nt	nt	nt	nt	112.8*
C=CCN1C(=O)NC(=O)/C(=C/C=C/c2ccccc2)C1=O	73.8*	-2.4	-10.4	10.1	4.5	-69.5
CN1CCCC(C(=O)c2ccc(Cl)cc2)C1 (stereo not drawn)	-2.3	1.9	-33.8	5.7	-2.8	6.3
SMILES	APP transl inh	IEC-6 tox	KLF5 inhibitor	BaF3 tox	Ba/F3 V617F tox	aSyn UTR inh
CCCCn1c(O)c(C=NC2CCCCC2N)c(=O)[nH]c1=O (stereo not drawn)	-7.1	-4.8	-8.7	5.9	-1.0	2.9
Cc1ccc(C2CC(=O)C(C=NCCN3CCN(C(=O)Cc4ccccc4)CC3)=C(O)C2)cc1 (stereo not drawn)	6.7	-5.4	11.1	0.9	0.7	14.2
CCCCCSc1cc(OC)c(CCN)cc1OC	55.1*	12.1	35.1	9.8	7.6	19.5
CNC(=O)Nc1ccc(C(=O)N/N=C\C23CC[C@@H](O)CC2(O)CC[C@@H]2[C@@H]3CCC3(C)C(C4=CC(=O)OC4)CCC23O)cc1 (stereo partly drawn)	nt	0.8	-17.9	-0.7	2.6	19.1
O=P(O)(Oc1ccccc1)OC(c1ccccc1)C(F)(F)F (stereo not drawn)	-2.5	-5.2	-9.3	1.6	-2.8	9.6
CNC(=O)Oc1cccc(-c2cn3cc(Cl)ccc3n2)c1	-170.1	-4.9	8.9	5.8	1.2	?
CCCC[N+]12CCC(CC1)C(Cc1ccccc1)C2 (stereo not drawn)	nt	-0.2	8.1	30.8*	20.4	23.3
CCCCCCC(=O)c1c(O)n(-c2ccccc2OC)c(=O)[nH]c1=O	1.2	-9.6	-23.9	11.9	1.9	13.9
COc1ccc(-c2cc(-c3ccccc3)[n+](C)c(-c3ccccc3)c2)cc1	-1.6	11.3	31.7	76.2*	99.1*	33.9
C=C1C(=O)O[C@@H]2C[C@@H](C)[C@@H]3C=CC(=O)[C@@]3(C)[C@@H](OC(=O)CC(=O)O[C@H]3[C@@H]4C(=C)C(=O)O[C@@H]4C[C@@H](C)[C@@H]4C=CC(=O)[C@]43C)[C@H]12	nt	nt	nt	nt	nt	116.1*
Cc1ccc(N2C(=O)NC(=O)/C(=C\C=C\c3ccco3)C2=O)cc1C	47.4*	3.9	3.1	1.0	-2.5	-47.4
COc1ccc(/C=N\N=C(N)N)cc1	-6.8	1.8	2.3	0.2	1.1	-5.2
CC(=NCc1ccco1)c1c(O)n(Cc2ccccc2)c(=O)[nH]c1=O	20.0	-0.3	-19.7	1.6	-1.3	0.6
O=C1NC(=O)N(CCc2ccc(F)cc2)C(=O)/C1=C\C=C\c1ccccc1	30.6	0.3	-8.3	8.4	0.0	nt
CC(=O)NC(Cc1ccc(N(CCCl)CCCl)cc1)C(=O)NC(C(=O)O)C(C)C (stereo not drawn)	1.6	3.9	10.8	1.9	3.1	16.5
COC(=O)C1CN(C#N)N(c2ccc(Cl)cc2)C12c1ccccc1-c1ccccc12 (stereo not drawn)	94.4*	45.5*	17.9	29.5*	94.7*	111.8*
CC1CCC(C(C)C)C(OC(=O)Cn2c(COc3ccccc3)[n+](C)c3ccccc32)C1 (stereo not drawn)	nt	-6.6	-1.7	100.9*	98.7*	66.5*
COc1ccc(Cc2nccc3cc(OC)c(OC)cc23)cc1OC	2.5	14.9	-1.1	27.5*	11.4	0.7
CNC(=O)Oc1ccc(-c2cn3cc(C)ccc3n2)cc1	-48.8	2.4	46.6	7.1	10.8	75.5*
CCCCCCn1c(O)c(C=NC2CCCCC2N)c(=O)[nH]c1=O (stereo not drawn)	4.2	3.1	-35.1	93.3*	3.0	39.1
